Sampled rows, rich in hits. Any-hit rate of the full collection: about 1.9%.
zVAD death inh = inhibitors of zVAD-triggered necroptosis, primary screen, L929 cells; L929 zVAD necroptosis rescue, ATP luminescence, 24 h; with zVAD 60 µM; viability rescue, % at 10 µM; 0.38% of 220,000 active;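 active = activation, scaled between plate controls, above about 75%, limit read from the data; inactive = activation under that limit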
Hsp70 activator = Hsp70 transcriptional activators, primary screen, cell-based, HeLa, Hsp70 promoter luciferase, luminescence, 10 µM; HeLa Hsp70 promoter luciferase reporter; scaled: vehicle 0, proteasome-inhibitor control 100%; activation, % at 10 µM; 0.04% of 200,000 active;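 active = activation above the mean across all tested compounds plus 3 SD, cutoff set per campaign, cut at about 5.5% in these data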
HSF1 activator = HSF-1 activators, primary screen, NIH3T3-HGL cells, MG132 stress, luminescence, single point; activation, % at 9 µM; 1.7% of 300,000 active; NIH3T3-HGL HSF-1 luciferase reporter, 8 h; 100% = twice DMSO control signal;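 active = mean replicate activation of at least 50% with a set share of replicates each reaching 50%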
TNF necrop inh = inhibitors of TNF-alpha triggered necroptosis, primary screen, cell-based, Jurkat FADD-/-, single concentration. Jurkat FADD-/- TNF necroptosis rescue, ATP luminescence, 24 h; 0 = TNF only, 100 = no-TNF cells. activation (protection from cell death), % at 10 µM. 0.068% of 220,000 active. AID 463075, 2010;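 active = activation, meaning protection from cell death, of at least 50% relative to plate controls; inactive = activation below 50%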;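 also: necroptosis triggered by 40 ng/mL TNF-alpha added together with compound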
Each line names hits and unclear results; the compound was inactive in the other large screens.

C=CCn1c(-c2cc(-c3ccccc3)sc2N)n[nH]c1=S	HSF1 activator 174.2 (no result: Hsp70 activator)
Cc1cc(C)c2cc(CN(CC3CCCO3)S(=O)(=O)c3ccc4c(c3)OCCO4)c(=O)[nH]c2c1 (centres undefined)	HSF1 activator 61.8
O=C(Nc1ncc(Cc2ccccc2)s1)c1cccs1	zVAD death inh 83.2, HSF1 activator 54.7
Cc1ccc(/C(N)=N/OC(=O)CSc2ccccc2)cc1	HSF1 activator 62
COc1ccc(-c2nnc(-c3ccc(F)cc3)o2)cc1	none (no result: zVAD death inh, Hsp70 activator, TNF necrop inh)
CCN1CCN(C(=O)c2ccc(CSc3ccc(C)cc3)cc2)CC1	none
CCN(CCNC(=O)C1CCN(S(=O)(=O)CC)CC1)c1ccccc1	none
COc1ccc(C(=O)/C=C/Nc2c(C)n(C)n(-c3ccccc3)c2=O)c(OC)c1	none
CCn1ncc(C(=O)Nc2cccc(Cl)c2)c1C	HSF1 activator 62.0
Cc1cc(C)cc(-n2c(SCC(=O)Nc3cccc(S(=O)(=O)NC4=NCCCCC4)c3)nc3ccccc3c2=O)c1	none
Cc1ccnc(NC(=O)c2cc3cc(F)ccc3s2)c1	HSF1 activator 72.4 (no result: zVAD death inh, Hsp70 activator, TNF necrop inh)
Cc1ccccc1-c1nnc(SCc2ccccc2)o1	HSF1 activator 64
COc1ccc(-c2cc(C(=O)NCc3ccco3)c3ccccc3n2)cc1	HSF1 activator 85.5 (no result: zVAD death inh, Hsp70 activator, TNF necrop inh)
CC(=O)/C(=C/c1ccc(N(C)C)cc1)C(=O)c1ccccc1	HSF1 activator 81.4
Nc1nnc(/C=C/c2ccccc2Cl)s1	HSF1 activator 69.6 (no result: Hsp70 activator)
NC(=O)CC[C@H](NC(=O)c1ccc(F)cc1)C(=O)OCC(=O)NCc1ccc(F)cc1	none
CC(NC(=O)COC(=O)CCc1nc(=O)c2ccccc2n1C)c1ccccc1 (centres undefined)	none
Cc1noc(C)c1CSc1nc2ccccc2s1	none
COc1ccccc1/C=C/C(=O)NCC(=O)N/N=C/c1cc(Br)ccc1OC	HSF1 activator 59.0
O=C(CC1C(=O)N(Cc2ccccc2)C(=S)N1CCN1CCOCC1)Nc1ccc(F)cc1 (centres undefined)	HSF1 activator 60.9
Cc1cccc(NC2CCCCC2NS(=O)(=O)c2ccccc2)c1 (centres undefined)	none (no result: zVAD death inh, Hsp70 activator, TNF necrop inh)
CCCc1nnc(SCC(=O)Nc2cccc(C(F)(F)F)c2)o1	none (no result: zVAD death inh, Hsp70 activator, TNF necrop inh)
Nn1c(SCc2cccc(C(F)(F)F)c2)nnc1-c1ccco1	none
COc1ccccc1C1=NN(C(=S)Nc2ccccc2)C(c2ccco2)C1 (centres undefined)	HSF1 activator 52
COc1cc(NS(=O)(=O)c2ccc3c(c2)C(C)(C)C(=O)N3C)cc(OC)c1	none (no result: zVAD death inh, Hsp70 activator, TNF necrop inh)
CC1CCN(C(c2ccc(N(C)C)cc2)c2nnnn2Cc2ccccc2)CC1 (centres undefined)	HSF1 activator 66
O=S(=O)(c1ccc(Cl)cc1)c1snnc1-c1ccccc1	HSF1 activator 66
Cc1ccc(Cc2cnc(NC(=O)c3cccs3)s2)cc1	HSF1 activator 64.6
FC(F)(F)c1ccc(Sc2nnc(-c3cccs3)n2CC2CCCO2)nc1 (centres undefined)	HSF1 activator 58
Cc1ccc(NC(=O)c2cc(NC(=O)c3ccccc3C(=O)O)ccc2N2CCCCC2)cc1	HSF1 activator 60
Cc1ccc2c(c1)N(C(=O)CCC(=O)NC1CCCCCC1)CC(C)O2 (centres undefined)	none (no result: zVAD death inh, Hsp70 activator, TNF necrop inh)
COc1ccc(C(C[N+](=O)[O-])c2c(C)[nH]n(-c3ccccc3)c2=O)cc1 (centres undefined)	none (no result: zVAD death inh, Hsp70 activator, TNF necrop inh)
CN(C)c1ccc(C(=O)/C=C/c2ccccc2)cc1	HSF1 activator 73.6
O=C(NCCCn1ccnc1)C1c2ccccc2Oc2ccccc21	none
COc1cc2c(cc1NC(=O)COC(=O)[C@@H](NS(=O)(=O)c1ccccc1)C(C)C)oc1ccccc12	HSF1 activator 90
Cc1cc(NC(=O)c2ccc(C)c(C)c2)no1	HSF1 activator 61.0 (no result: zVAD death inh, Hsp70 activator, TNF necrop inh)
Cn1c(O)c(N=NC(=O)CNC(=O)c2cccnc2)c2ccccc21	none (no result: zVAD death inh, Hsp70 activator, TNF necrop inh)
Fc1ccccc1CSc1nnc(-c2cccnc2)o1	none
CC(C)CCNc1nc2c(cc1C#N)COC(C)(C)C2	none
CN(C)c1ccc(C(=O)/C=C/c2ccc(Br)cc2)cc1	HSF1 activator inconclusive
O=S(=O)(c1ccc(NC(=S)NCc2ccncc2)cc1)N1CCCCC1	none (no result: Hsp70 activator)
CCOC(=O)Cn1c(S(=O)(=O)Cc2ccc(F)cc2)nc(-c2ccccc2)c1-c1ccccc1	HSF1 activator 88.9
COc1ccc(C/C(O)=C(\C#N)c2nc3ccccc3[nH]2)cc1OC	HSF1 activator 59
CSc1ccccc1NC(=S)NCc1ccc(Cl)cc1	HSF1 activator 63.8 (no result: zVAD death inh, Hsp70 activator, TNF necrop inh)
COc1cccc(C2=NOC(C(=O)N3CCN(C(=O)c4ccco4)CC3)C2)c1 (centres undefined)	zVAD death inh 77
Cc1ccc(CN2C(=O)C(C)Nc3ncnc(N4CCN(c5ccccn5)CC4)c32)cc1 (centres undefined)	none (no result: zVAD death inh, Hsp70 activator, TNF necrop inh)
Cc1csc(NC(=O)CCc2nc3ccccc3s2)n1	HSF1 activator 52.4
N#Cc1cc(O)c(-n2nnc3ccccc32)cc1C#N	none
O=S(=O)(c1ccc(Oc2ccc(Br)cc2)cc1)N1CCOCC1	none
Cc1ccc(-c2nc(-c3ccncc3)no2)cc1C	HSF1 activator 59.9 (no result: zVAD death inh, Hsp70 activator, TNF necrop inh)
Brc1ccc(OCc2cn3ccccc3n2)cc1	HSF1 activator 83.1
COc1cccc(-c2nnc(-c3ccc(C)o3)o2)c1	HSF1 activator 63.2
O=C(Nc1ncc(Cc2cccc(Cl)c2)s1)c1cccs1	none
Cc1ccc(/C=C/C(=O)c2ccc(O)cc2)cc1	none (no result: Hsp70 activator)
O=C(NCc1cccnc1)C(=O)NCC(c1ccco1)N1CCOCC1 (centres undefined)	none
O=C(Nc1cccc(Cl)c1)c1ccc(Cn2cc(Cl)cn2)cc1	HSF1 activator 53.1
Cc1ccc(C(=O)Nc2ncc(Cc3ccccc3)s2)o1	HSF1 activator 53.6
O=C1CN(C(=O)C2CCC(=O)N(CCc3ccc(Cl)cc3)C2)CCN1 (centres undefined)	none (no result: zVAD death inh, Hsp70 activator, TNF necrop inh)
CCOC(=O)/C(=C\c1ccc(Cl)cc1)c1nc2sc(C)c(C)c2c(=O)[nH]1	HSF1 activator 241.2
COc1ccccc1NC(=O)C1CC(O)CN1C(=O)Oc1ccccc1 (centres undefined)	none (no result: zVAD death inh, Hsp70 activator, TNF necrop inh)
Cc1cc(C)nc(SCc2nc3ccccc3n2C)n1	none
O=c1[nH]cnc2scc(-c3ccc(-c4ccccc4)cc3)c12	HSF1 activator 58.0
c1ccc(CCNc2nc3ccccc3s2)cc1	HSF1 activator 55.9
CCn1c(=O)cc(SCC(=O)N2CCN(C)CC2)c2ccccc21	HSF1 activator 63
Cn1ncc(Br)c1C(=O)N1CCOCC1	HSF1 activator 54.9
O=C(CSc1nc(=O)n(CCCN2CCOCC2)c2c1CCC2)Nc1ccc([N+](=O)[O-])cc1	none (no result: zVAD death inh, Hsp70 activator, TNF necrop inh)
COc1ccc(Br)cc1CNC(=O)CN1C(=O)C(c2ccccc2)Oc2cccnc21 (centres undefined)	none (no result: zVAD death inh, Hsp70 activator, TNF necrop inh)
O=C(CN(Cc1ccccc1Cl)C(=O)c1csnn1)NC1CCCC1	none (no result: zVAD death inh, Hsp70 activator, TNF necrop inh)
O=C(O/N=C(\c1ccccc1)c1ccccn1)c1ccc(Cl)c(Cl)c1	HSF1 activator 61.5
COc1ccc(-n2c(-c3cc(-c4ccccc4)sc3N)n[nH]c2=S)cc1	none (no result: Hsp70 activator)
